{"source": "PubChem BioAssay (NCATS)", "note": "Results filed as inconclusive are left out. Activity calls are given as the source filed them. Calls come from the whole dose curve; as a rule, active = well fitted cell-killing curve with a large enough effect; inconclusive = small, poorly fitted or top-dose-only effect, or effect the other way; inactive = no such curve, though single readings can be large or run the other way. Potency is the fitted concentration of half-maximal effect.", "data": [{"test": "Quantitative High-Throughput drug screen in 47 multiple myeloma cell lines against the NCATS MIPE library collection: JJN3_DSMZ cell viability assay (AID 1918966; note: nearly all actives have a fitted effect of over 50% in size)", "conditions": "JJN3 myeloma cells viability, CellTiter-Glo ATP, 48 h; series mostly up to 45.8 µM", "excerpt": "PI: Beverly A. Mock Ph.D.\nLaboratory of Cancer Biology and Genetics,\nCenter for Cancer Research, National Cancer Institute,\nNational Institute of Health, Bethesda, Maryland\nDrug resistance and disease progression are common in multiple myeloma (MM) patients, underscoring the need for new therapeutic combinations. […] We hypothesized that effective combinations would reduce MYC expression and enhance p16 activity. […] These preclinical data identify potentially useful drug combinations for evaluation in drug-resistant MM and reveal potential mechanisms of combined drug sensitivity.\nDescribed herein is the primary MIPE qHTS used to cherrypick compounds. Validated compounds were then further tested for potential synergistic activiy.\n[1] Peat TJ, Gaikwad SM, Dubois W, Gyabaah-Kessie N, Zhang S, Gorjifard S, Phyo Z, Andres M, Hughitt VK, Simpson RM, Miller MA, Girvin AT, Taylor A, Williams D, D'Antonio N, Zhang Y, Rajagopalan A, Flietner E, Wilson K, Zhang X, Shinn P, Klumpp-Thomas C, McKnight C, Itkin Z, Chen L, Kazandijian D, Zhang J, Michalowski AM, Simmons JK, Keats J, Thomas CJ, Mock BA. Drug combinations identified by high-throughput screening promote cell cycle transition and upregulate Smad pathways in myeloma. Cancer Lett. 2023 Aug 1;568:216284. doi: 10.1016/j.canlet.2023.216284. Epub 2023 Jun 24. PMID: 37356470; PMCID: PMC10408729.\nSEQUENCE No. (e.g., 1, 2, 3, etc.); […] (e.g., Cells, Incubation, Reagent, etc.); VALUE and DESCRIPTION.\n1; Cells; 5 uL; white, solid bottom 1536-well Greiner assay plate.\n2; Compounds; 23 nL; Kalypsis pin tool (Wako USA) equipped with a 1536-well pin head to transfer to the assay plates.\n3; Incubation; 48 hours; 37C incubation.\n4; Reagent;5uL; CellTiter Glo (Promega).\n5; Detector; 425V; Luminescence; Viewlux PerkinElmer.\nNOTES (numbers refer to Sequence numbers above)\n1. The cell-based screening methods employed in this study were like those previously published. Briefly, the corresponding myeloma cell lines were screened in 1,536-well plates with 500 cells, 5-uL per well for inhibition of cell viability (assessed by measuring ATP levels with CellTiterGlo).\n2. NCATS MIPE 4.0 library of approved and investigational drugs were added using the Kalypsis pin tool. Wells treated with DMSO only for 100% viability and media only wells for 0% viability were used as controls.\n3. The assay plates were covered and incubated for 48 hours in a 37C, 5% CO2 incubator with controlled humidity.\n4. After 48 hours, CellTilter-GloTM luminescent substrate mix (Promega) reagent was added to the assay plate and plates we incubated for 5 min at room temperature.\n5. Signal was measured as median relative luminescence units on a ViewLux (PerkinElmer) multiplate reader.\n[1] Heske CM, Davis MI, Baumgart JT, Wilson K, Gormally MV, Chen L, Zhang X, Ceribelli M, Duveau DY, Guha R, Ferrer M, Arnaldez FI, Ji J, Tran HL, Zhang Y, Mendoza A, Helman LJ, Thomas CJ. Matrix Screen Identifies Synergistic Combination of PARP Inhibitors and Nicotinamide Phosphoribosyltransferase (NAMPT) Inhibitors in Ewing Sarcoma. Clin Cancer Res. 2017 Dec 1;23(23):7301-7311. doi: 10.1158/1078-0432.CCR-17-1121. Epub 2017 Sep 12. PMID: 28899971; PMCID: PMC6636827.", "values": [{"smiles": "c1ccc(CNc2nc(N3CCOc4ccccc43)nc3c2CCCC3)cc1", "Potency": "inactive"}, {"smiles": "O=S(=O)(NCCNCC=Cc1ccc(Br)cc1)c1cccc2cnccc12", "Potency": "16.6 µM (active)"}, {"smiles": "C[C@@H]1C[C@H]2[C@@H]3CCC4=CC(=O)C=C[C@]4(C)[C@@]3(F)[C@@H](O)C[C@]2(C)[C@@]1(O)C(=O)CO", "Potency": "inactive"}, {"smiles": "O=S(=O)(O)c1ccc2cc(N=Nc3cc(S(=O)(=O)O)c4cccnc4c3O)ccc2c1", "Potency": "18.7 µM (active)"}, {"smiles": "CN1CC(=O)NC1=NC(=O)Nc1cccc(Cl)c1", "Potency": "8.33 µM (active)"}, {"smiles": "CCc1cc(-c2n[nH]c(C)c2-c2ccc3c(c2)OCCO3)c(O)cc1O", "Potency": "4.18 µM (active)"}, {"smiles": "CNC(=O)[C@H](Cc1ccccc1)NC(=O)[C@H](CC(C)C)[C@H](CSc1cccs1)C(=O)NO", "Potency": "18.7 µM (active)"}, {"smiles": "CC[C@H]1OC(=O)[C@H](C)[C@@H](O[C@H]2C[C@@](C)(OC)[C@@H](O)[C@H](C)O2)[C@H](C)[C@@H](O[C@@H]2O[C@H](C)C[C@H](N(C)C)[C@H]2O)[C@](C)(O)C[C@H](C)C(=NOCOCCOC)[C@H](C)[C@@H](O)[C@]1(C)O", "Potency": "13.2 µM (active)"}, {"smiles": "Cc1c(-c2cccc3c(CCCOc4cccc5ccccc45)c(C(=O)O)n(Cc4cccnc4)c23)c(COc2ccc(N3CCN([S+](=O)([O-])N(C)C)CC3)cc2)nn1C", "Potency": "23.5 µM (active)"}, {"smiles": "Nc1ccn([C@@H]2O[C@H](CO)[C@@H](O)[C@H]2O)c(=O)n1", "Potency": "inactive"}, {"smiles": "CN(C)CCN(C)C(=O)c1ccc(NC(=O)Nc2ccc(-c3nc(N4CCOCC4)c4ccn(CC(F)(F)F)c4n3)cc2)cc1", "Potency": "0.0372 µM (active)"}, {"smiles": "CCn1c(-c2nonc2N)nc2cncc(CNC3CCNCC3)c21", "Potency": "5.26 µM (active)"}, {"smiles": "CNC1CCC(N(Cc2cccc(-c3ccncc3)c2)C(=O)c2sc3ccccc3c2Cl)CC1", "note": "(stereo not given)", "Potency": "18.7 µM (active)"}, {"smiles": "CC(C)CN(C[C@@H](O)[C@H](Cc1ccccc1)NC(=O)O[C@H]1CO[C@H]2OCC[C@H]21)S(=O)(=O)c1ccc(N)cc1", "Potency": "23.5 µM (active)"}, {"smiles": "CO[C@H]1/C=C\\O[C@@]2(C)Oc3c(C)c(O)c4c(O)c(c(C=NN5CCN(C6CCCC6)CC5)c(O)c4c3C2=O)NC(=O)C(C)=CC=C[C@H](C)[C@H](O)[C@@H](C)[C@@H](O)[C@@H](C)[C@H](OC(C)=O)[C@H]1C", "Potency": "6.62 µM (active)"}, {"smiles": "CCOC(=O)[C@H](CCc1ccccc1)N[C@@H](C)C(=O)N1CCCC1C(=O)O", "note": "(stereo not given in full)", "Potency": "inactive"}, {"smiles": "CCOC(=O)N1c2ccc(C(F)(F)F)cc2[C@@H](N(Cc2cc(C(F)(F)F)cc(C(F)(F)F)c2)C(=O)OC)C[C@H]1CC", "Potency": "5.9 µM (active)"}, {"smiles": "CN(C)CCOc1ccc(-c2nc(-c3ccc4c(c3)CCC4=NO)c(-c3ccncc3)[nH]2)cc1", "Potency": "16.6 µM (active)"}, {"smiles": "COc1c(C)c2c(c(O)c1CC=C(C)CCC(=O)O)C(=O)OC2", "Potency": "4.69 µM (active)"}, {"smiles": "Cc1ccc(NC(=O)c2cccc(N(C)C)c2)cc1NC(=O)c1ccc(O)cc1", "Potency": "23.5 µM (active)"}, {"smiles": "CC1(C)OC2CC3C4CC(F)C5=CC(=O)C=CC5(C)C4C(O)CC3(C)[C@]2(C(=O)CO)O1", "note": "(stereo not given in full)", "Potency": "inactive"}, {"smiles": "C=C1[C@H](n2cnc3c(=O)[nH]c(N)nc32)C[C@H](O)[C@H]1CO", "Potency": "inactive"}, {"smiles": "O=C(Nc1cccc(Cl)c1)Nc1ncc(CCNc2ncnc3ccsc23)s1", "Potency": "5.26 µM (active)"}, {"smiles": "C[C@H]1O[C@@H](n2cc(F)c(=O)[nH]c2=O)[C@H](O)[C@H]1O", "Potency": "inactive"}, {"smiles": "C[C@H]1COC2=C1C(=O)C(=O)c1c2ccc2c1CCCC2(C)C", "Potency": "18.7 µM (active)"}, {"smiles": "Cc1ccc2c(c1)C(=O)[C@]1(O)CCN(c3ccccc3)C1=N2", "Potency": "11.8 µM (active)"}, {"smiles": "Cc1[nH]c(C=C2C(=O)Nc3ccc(S(=O)(=O)N(C)c4cccc(Cl)c4)cc32)c(C)c1C(=O)N1CCN(C)CC1", "Potency": "20.9 µM (active)"}, {"smiles": "Cc1cc(C(C)Nc2ccccc2)c2nc(N3CCOCC3)cc(=O)n2c1", "note": "(stereo not given)", "Potency": "inactive"}, {"smiles": "COc1cc2nccc(Oc3ccc(NC(=O)Nc4cc(C)on4)c(Cl)c3)c2cc1OC", "Potency": "26.4 µM (active)"}, {"smiles": "O=C(c1ccc(C=Cc2n[nH]c3ccccc23)cc1)N1CCNCC1", "Potency": "18.7 µM (active)"}, {"smiles": "CC1=C(CC(=O)O)c2cc(F)ccc2C1=Cc1ccc(S(C)=O)cc1", "note": "(stereo not given)", "Potency": "10.5 µM (active)"}, {"smiles": "COc1ccc(-c2oc3c(CC=C(C)C)c(O)cc(O)c3c(=O)c2O)cc1", "Potency": "18.7 µM (active)"}, {"smiles": "CC1(C)C(N(O)C(=O)Nc2ccc(Cl)cc2)N(c2ccc(Cl)cc2)C(=O)N1CC(=O)NN=CC=Cc1ccc([N+](=O)[O-])o1", "note": "(stereo not given)", "Potency": "4.18 µM (active)"}, {"smiles": "CC=C1C2C=C(C)CC1(N)c1ccc(=O)[nH]c1C2", "note": "(stereo not given)", "Potency": "inactive"}, {"smiles": "CC[C@]1(O)C[C@H]2CN(CCC3=c4ccccc4=N[C]3[C@@](C(=O)OC)(c3cc4c(cc3OC)N(C)[C@H]3[C@@](O)(C(N)=O)[C@H](O)[C@]5(CC)C=CCN6CC[C@]43[C@@H]65)C2)C1", "Potency": "0.372 µM (active)"}, {"smiles": "Cc1cc2c(cc1C1(c3ccc(C(=O)O)cn3)CC1)C(C)(C)CCC2(C)C", "Potency": "1.05 µM (active)"}, {"smiles": "FC(F)(F)c1ccc(C=Cc2nc(COc3ccc(CCCCn4ccnn4)cc3)co2)cc1", "Potency": "inactive"}, {"smiles": "CN(C)CCOc1ccc(C(=C(CCCl)c2ccccc2)c2ccccc2)cc1", "Potency": "23.5 µM (active)"}, {"smiles": "CNC(=O)c1cc(Oc2ccc(NC(=O)Nc3ccc(Cl)c(C(F)(F)F)c3)c(F)c2)ccn1", "Potency": "29.6 µM (active)"}, {"smiles": "CN[C@@H]1[C@@H](O)[C@@H](O[C@@H]2[C@@H](O)[C@H](O[C@H]3O[C@H](CN)[C@@H](O)[C@H](O)[C@@H]3O)[C@@H](N)C[C@@H]2NC(=O)[C@@H](O)CN)OC[C@]1(C)O", "Potency": "inactive"}]}]}
